Data from the OligoGym collection.

The sequences below were run against TRAPPC2 (assay: pooled miR-30 sensor sort-seq; sequence = guide strand). Settings: shRNA.
Note: reference of the scale not given here.

Sequence | sensor-assay potency score (higher = more potent)
TTTATTCCATCTTCTTGTCTTA | -0.31
ATGAGCTATGAACTGGTTCAGA | -1.51
TTTCTGTCAAATGCACTTGATC | -1.44
TGTCAAATGCACTTGATCGAAT | -0.613
TTGTCTTATGTCATGAAGCATA | -1.65
TTCAAGTACATGTTGTTCGATA | -0.28
TCGTTGAACTTGTCCACAGTTT | -0.427
TATTCCATCTTCTTGTCTTATG | -1.41
ATGCACTTGATCGAATAGGAGA | -1.42
TTATTCCATCTTCTTGTCTTAT | -1.23

What follows are sequences tested against TRIL in the same assay as above. Settings: shRNA.

Sequence | sensor-assay potency score (higher = more potent)
AACTTGTTGAAGTCGCATGGGT | -0.301
TTGCAGCTGCTGGTCATCCAGG | -1.05
TTGTACTGCAGGTCCAGCCGTC | -0.188
TACAGCTCTTCCAGCCGCGAGA | -1.34
TTGCACAGAATGAACTTGTTGA | 0.574
ATGAACTTGTTGAAGTCGCATG | -1.34
TAGGTGAGCACGTCGTGGGGGC | -0.151
TTGGTTATGAAGTTGCCGCCGA | -0.156
TTGCCGTCTAGATCCAGCCGAT | -0.561
TTCTTGTGCAGGTCTAGGGACT | -1.42
TAGAAATCGCCCCTGCTGCTGG | -0.425
TTGACTAGACTCTCCAGGCCCT | -0.105
